From the OligoGym collection

Biological target: NT5C3L
Experiment: pooled miR-30 sensor sort-seq; sequence = guide strand
Settings: shRNA
Also: reference of the scale not given here.

Q: With TAGAGCACTGACATGCTGTGGT as the sequence, how does the sensor-assay potency score (higher = more potent) read?
A: The sensor-assay potency score (higher = more potent) was 0.517.

Q: With ATTGGACTCTCTAACCACCTGG as the sequence, how does the sensor-assay potency score (higher = more potent) read?
A: Its sensor-assay potency score (higher = more potent) is 0.547.

Q: TTGCATTGGACTCTCTAACCAC was tested. Which sensor-assay potency score (higher = more potent) did it give?
A: The sensor-assay potency score (higher = more potent) was -0.0742.

Q: Which sensor-assay potency score (higher = more potent) does the source give for TGGAACACTTTCATCTGTCGGA here?
A: The sensor-assay potency score (higher = more potent) was -0.0202.

Q: How did the sensor-assay potency score (higher = more potent) turn out when TATCTGAAACTTCTGAATCTTC was run?
A: The sensor-assay potency score (higher = more potent) was -0.418.

Biological target: NTHL1
Experiment: as above
Settings: shRNA

Q: Which sensor-assay potency score (higher = more potent) does the source give for TTCTTGGTCCACCTCAGCCTGT here?
A: Its sensor-assay potency score (higher = more potent) is -1.58.

Q: With TTGGTTGCCTTCTTGGTCCACC as the sequence, how does the sensor-assay potency score (higher = more potent) read?
A: The sensor-assay potency score (higher = more potent) was -0.633.

Q: TTTTTGTTCCTCATGGCACGGA was tested. Which sensor-assay potency score (higher = more potent) did it give?
A: The sensor-assay potency score (higher = more potent) was 0.281.

Q: Which sensor-assay potency score (higher = more potent) does the source give for ATGTATTTCACCTTGCTCCTCC here?
A: Its sensor-assay potency score (higher = more potent) is 0.0621.

Q: For TTTTCCTCGCTTCTGCTGCAGC, which sensor-assay potency score (higher = more potent) is on record?
A: The sensor-assay potency score (higher = more potent) was -0.814.

Q: How did the sensor-assay potency score (higher = more potent) turn out when TAGATGAGCTTGCCCAGCGTGG was run?
A: Its sensor-assay potency score (higher = more potent) is -1.11.

Q: With TATTTCACCTTGCTCCTCCAGA as the sequence, how does the sensor-assay potency score (higher = more potent) read?
A: The sensor-assay potency score (higher = more potent) was -0.193.

Q: With TCATCTGTCTGCAGGATGCTGT as the sequence, how does the sensor-assay potency score (higher = more potent) read?
A: The sensor-assay potency score (higher = more potent) was -0.751.

Q: With TTCTGTGCACATGCGTGTCCAC as the sequence, how does the sensor-assay potency score (higher = more potent) read?
A: The sensor-assay potency score (higher = more potent) was -0.487.

Q: For ATCAGTGACAGCAGCACCTGGT, which sensor-assay potency score (higher = more potent) is on record?
A: The sensor-assay potency score (higher = more potent) was -0.43.

Q: How did the sensor-assay potency score (higher = more potent) turn out when TTGACCAGCTGTTGCTGCCAGT was run?
A: Its sensor-assay potency score (higher = more potent) is -1.05.

Q: TTGATGTATTTCACCTTGCTCC was tested. Which sensor-assay potency score (higher = more potent) did it give?
A: Its sensor-assay potency score (higher = more potent) is -0.737.

Biological target: NTM
Experiment: as above
Settings: shRNA

Q: AATCAGTCTTTTGTCATCCTTG was tested. Which sensor-assay potency score (higher = more potent) did it give?
A: Its sensor-assay potency score (higher = more potent) is -0.561.

Q: Which sensor-assay potency score (higher = more potent) does the source give for TTGTCTGTCTGCACCGAGCAGG here?
A: Its sensor-assay potency score (higher = more potent) is -0.782.

Q: Which sensor-assay potency score (higher = more potent) does the source give for TTGGCTTCTGAAATGTATGGTG here?
A: Its sensor-assay potency score (higher = more potent) is 0.211.

Q: For TTGAAGAAGATGAGTTTTGAGA, which sensor-assay potency score (higher = more potent) is on record?
A: The sensor-assay potency score (higher = more potent) was -0.515.

Q: For TTTGTCATCCTTGTACCACTGG, which sensor-assay potency score (higher = more potent) is on record?
A: Its sensor-assay potency score (higher = more potent) is 0.733.

Q: How did the sensor-assay potency score (higher = more potent) turn out when TTGCACAATGAGGTGGACCCTA was run?
A: The sensor-assay potency score (higher = more potent) was -0.498.

Q: Which sensor-assay potency score (higher = more potent) does the source give for TTCTTTCCTTCAATCAGTCTTT here?
A: Its sensor-assay potency score (higher = more potent) is -0.442.

Q: With TCTGTCTGCACCGAGCAGGTGT as the sequence, how does the sensor-assay potency score (higher = more potent) read?
A: The sensor-assay potency score (higher = more potent) was -0.506.

Q: TTGCTCAGAAGGACCACGCGAG was tested. Which sensor-assay potency score (higher = more potent) did it give?
A: Its sensor-assay potency score (higher = more potent) is -0.271.

Biological target: NTRK2
Experiment: as above
Settings: shRNA

Q: How did the sensor-assay potency score (higher = more potent) turn out when TTTATCAGTGACGTCTGTGGAA was run?
A: Its sensor-assay potency score (higher = more potent) is -0.0514.

Q: Which sensor-assay potency score (higher = more potent) does the source give for TATGAAACAAAACAAAACCTTT here?
A: Its sensor-assay potency score (higher = more potent) is -1.09.

Q: How did the sensor-assay potency score (higher = more potent) turn out when TCGTTGATGATTTCTAACCTTT was run?
A: Its sensor-assay potency score (higher = more potent) is -0.793.

Q: Which sensor-assay potency score (higher = more potent) does the source give for TTTAGTACAGATGTATTTGGAC here?
A: Its sensor-assay potency score (higher = more potent) is -0.241.

Q: With TATTAGGAACCGGATCACCTGC as the sequence, how does the sensor-assay potency score (higher = more potent) read?
A: The sensor-assay potency score (higher = more potent) was -1.01.

Q: With TTGATGTGCTGAACAAATGTGT as the sequence, how does the sensor-assay potency score (higher = more potent) read?
A: Its sensor-assay potency score (higher = more potent) is 0.264.

Q: With TATAGAACCACTGAAGCGCTGG as the sequence, how does the sensor-assay potency score (higher = more potent) read?
A: Its sensor-assay potency score (higher = more potent) is 0.358.

Q: For TTGTTTGACAGCTGGTACCAGG, which sensor-assay potency score (higher = more potent) is on record?
A: The sensor-assay potency score (higher = more potent) was -0.771.

Q: For TTTCCTAGACAAACTCGTCAGT, which sensor-assay potency score (higher = more potent) is on record?
A: The sensor-assay potency score (higher = more potent) was -0.24.

Q: Which sensor-assay potency score (higher = more potent) does the source give for TTCACTGCCACCAAGATCTTGT here?
A: Its sensor-assay potency score (higher = more potent) is 0.258.

Q: TTCAACATCATCTTCGTTGATG was tested. Which sensor-assay potency score (higher = more potent) did it give?
A: Its sensor-assay potency score (higher = more potent) is -0.198.

Q: TTGCCTTTCACAGTGAATGGAA was tested. Which sensor-assay potency score (higher = more potent) did it give?
A: Its sensor-assay potency score (higher = more potent) is 0.0334.
